From PubChem BioAssay (Tox21) come the findings set out here.

A short description of assay [1]: qHTS assay to identify small molecule antagonists of the thyroid receptor (TR) signaling pathway - cell viability counter screen (AID 743064). Also: nearly all actives have a fitted effect of over 50% in size. The essentials:
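CellTiter-Fluor readout, 30 min at 37 °C/5% CO2, following 23.5 h incubation of GH3.TRE-Luc cells with test compound and 1 nM T3 (final).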

A short description of assay [2]: qHTS assay to identify small molecule antagonists of the thyroid receptor (TR) signaling pathway (AID 743065). Also: series mostly up to about 70 µM; nearly all actives have a fitted effect of over 55% in size. A digest of the protocol:
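Antagonism measured as loss of luciferase signal in GH3 cells stably carrying a TRE-luciferase reporter, co-treated with compound and T3 (1 nM final) for 23.5 h at 37 C. Viability was read in the same well by CellTiter-Fluor.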

Assay [3] has as its system thyroid hormone receptor (rat, GH3 cells). Briefly: qHTS assay to identify small molecule agonists of the thyroid receptor (TR) signaling pathway (AID 743066; calls by dose curve). For orientation: In qHTS, concentration-response curves come from the screen itself.
A short description of assay [4]: qHTS assay to identify small molecule antagonists of the estrogen receptor alpha (ER-alpha) signaling pathway - cell viability counter screen (AID 743074; calls by dose curve;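 also: HEK293 cells carrying ER-alpha-UAS-bla reporter stimulated with 17beta-estradiol; nearly all actives have a fitted effect of over 45% in size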).
A short description of assay [5]: qHTS assay to identify small molecule antagonists of the estrogen receptor alpha (ER-alpha) signaling pathway using the BG1 cell line - cell viability counter screen (AID 743081).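 Also: compound given together with 17beta-estradiol as the ER stimulus; series mostly up to about 70 µM; nearly all actives have a fitted effect of over 45% in size.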
In assay [6] the target is Aromatase (Homo sapiens) (UniProt P11511). Briefly: qHTS assay to identify aromatase inhibitors (AID 743083). Also: series mostly up to about 70 µM; nearly all actives have a fitted effect of over 55% in size.
A short description of assay [7]: qHTS assay to identify aromatase inhibitors - cell viability counter screen (AID 743084).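 Also: cells stimulated with testosterone during compound exposure; nearly all actives have a fitted effect of over 55% in size.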
Assay [8] deals with Aryl hydrocarbon receptor (Homo sapiens) (UniProt P35869). Briefly: qHTS assay to identify small molecule that activate the aryl hydrocarbon receptor (AhR) signaling pathway (AID 743085). Also: nearly all actives have a fitted effect of over 15% in size. Also: potency is read from the fitted curve at half-maximal effect.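 As to activation: HG2L7.5c1 human HepG2 liver cells with stably integrated DRE-driven firefly reporter; series mostly up to about 70 µM.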 The essentials:
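Stably transfected human liver carcinoma cells (HG2L7.5c1; 20 DRE-firefly luciferase) were incubated 5 h, dosed, and kept 24 h at 37C. Agonism was scored from increased luciferase luminescence.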

Assay [9] in a line: qHTS assay to identify small molecule that activate the aryl hydrocarbon receptor (AhR) signaling pathway - cell viability counter screen (AID 743086). Also: series mostly up to about 70 µM; nearly all actives have a fitted effect of over 45% in size. The essentials: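 Cytotoxicity counter screen: CellTiter-Fluor signal (30 min, 37 C) in 4000 HepG2 cells/well carrying the DRE-luciferase reporter, following 24 h compound exposure at 37 C.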
Assay [10] has as its target Peroxisome proliferator-activated receptor gamma (Homo sapiens) (UniProt P37231). Briefly: qHTS assay to identify small molecule agonists of the peroxisome proliferator-activated receptor gamma (PPARg) signaling pathway (AID 743094; active = well fitted activation curve with a large enough effect in the signal ratio in the repeat runs, not every such curve was filed as active; the % refers to the signal ratio). A digest of the protocol:
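Reporter activation was scored by fluorescence of cleaved LiveBLAzer B/G substrate (1 h, room temperature) in PPARg-bla HEK293H cells previously treated 17 h at 37C with DMSO-dissolved compounds.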

Assay [11] shares this target. Briefly: qHTS assay to identify small molecule antagonists of the peroxisome proliferator-activated receptor gamma (PPARg) signaling pathway (AID 743191; calls by dose curve; also: series mostly up to about 63 µM; nearly all actives have a fitted effect of over 30% in size). A digest of the protocol:
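Beta-lactamase reporter under UAS control in HEK293H PPARg-bla cells; compound treatment 17 h at 37C. Read-out: fluorescence intensity after 1 h room-temperature incubation with LiveBLAzer B/G FRET substrate.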

Assay [12] is described as follows: qHTS assay for small molecule agonists of the antioxidant response element (ARE) signaling pathway (AID 743202; active = well fitted activation curve with a large enough effect in the signal ratio in the repeat runs, not every such curve was filed as active; the % refers to the signal ratio). The essentials: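 After 16 hours of compound treatment at 37 C, HepG2 cells with a stably integrated ARE-driven beta-lactamase reporter were loaded 2 hours at room temperature with LiveBLAzer B/G FRET substrate and fluorescence intensity measured.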

Assay [13] in a line: qHTS assay for small molecule agonists of the antioxidant response element (ARE) signaling pathway - cell viability counter screen (AID 743203; calls by dose curve; also: nearly all actives have a fitted effect of over 55% in size). The essentials: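 Viability counter screen: stably transfected ARE-bla HepG2 line, 16 hrs compound exposure at 37C/5% CO2, ATP-based CellTiter-Glo luminescence measured in the reporter wells.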
A short description of assay [14]: qHTS assay for small molecule activators of the heat shock response signaling pathway - cell viability counter screen (AID 743209). Also: nearly all actives have a fitted effect of over 50% in size. A digest of the protocol:
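Viability of HSE-bla HeLa cells is measured with CellTiter-Glo in the wells already used for the reporter read. Compound exposure lasts 5 h at 37 C, and luminescence is read after 30 min at room temperature.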

Assay [15] in a line: qHTS assay for small molecule activators of the heat shock response signaling pathway (AID 743210; active = well fitted activation curve with a large enough effect in the signal ratio in the repeat runs, with a control signal flat, not every such curve was filed as active; the % refers to the signal ratio; also: series mostly up to about 63 µM). A digest of the protocol:
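Compound exposure lasted 5 h at 37 C in HeLa cells carrying a heat-shock-element-driven beta-lactamase reporter. Read-out: fluorescence intensity after 2.5 h room-temperature loading with LiveBLAzer B/G FRET substrate.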

A short description of assay [16]: qHTS assay to identify small molecule antagonists of the peroxisome proliferator-activated receptor gamma (PPARg) signaling pathway - cell viability counter screen (AID 743194). Also: nearly all actives have a fitted effect of over 55% in size. A digest of the protocol: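 Viability was measured as CellTiter-Glo luminescence in GeneBLAzer PPARg UAS-bla HEK293H cells. These cells had been exposed 17 h at 37 C to compounds together with rosiglitazone at 50 nM final, with the beta-lactamase readout taken in the same wells.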

Results filed as inconclusive are left out. Values without a mark were called inactive. Active and inactive are the calls of the source. Unless noted, calls follow the shape of the dose curve; as a rule, active = well fitted curve in the direction sought with a large enough effect in the repeat runs; inconclusive = weak or mixed curves; inactive = no such curve, though single readings can be large; an effect the other way counts as inactive or inconclusive.
% is scaled to controls: 0 for no effect and ±100 for the full control effect.

Chain of Peroxisome proliferator-activated receptor gamma (Homo sapiens) (P37231 whole entry, looked up): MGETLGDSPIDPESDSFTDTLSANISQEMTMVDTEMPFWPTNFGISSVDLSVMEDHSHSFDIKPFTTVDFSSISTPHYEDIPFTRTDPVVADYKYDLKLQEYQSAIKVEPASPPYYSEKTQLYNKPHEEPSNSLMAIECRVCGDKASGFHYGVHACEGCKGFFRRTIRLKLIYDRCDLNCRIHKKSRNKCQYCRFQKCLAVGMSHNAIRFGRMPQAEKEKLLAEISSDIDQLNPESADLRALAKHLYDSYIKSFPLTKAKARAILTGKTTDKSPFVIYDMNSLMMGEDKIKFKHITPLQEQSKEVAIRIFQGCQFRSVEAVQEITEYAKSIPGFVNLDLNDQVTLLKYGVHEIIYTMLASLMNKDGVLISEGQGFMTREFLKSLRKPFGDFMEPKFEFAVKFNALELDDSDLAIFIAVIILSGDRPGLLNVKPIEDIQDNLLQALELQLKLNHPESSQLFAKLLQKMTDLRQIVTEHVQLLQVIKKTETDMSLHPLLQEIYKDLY
Chain of Aromatase (Homo sapiens) (P11511 whole entry, looked up): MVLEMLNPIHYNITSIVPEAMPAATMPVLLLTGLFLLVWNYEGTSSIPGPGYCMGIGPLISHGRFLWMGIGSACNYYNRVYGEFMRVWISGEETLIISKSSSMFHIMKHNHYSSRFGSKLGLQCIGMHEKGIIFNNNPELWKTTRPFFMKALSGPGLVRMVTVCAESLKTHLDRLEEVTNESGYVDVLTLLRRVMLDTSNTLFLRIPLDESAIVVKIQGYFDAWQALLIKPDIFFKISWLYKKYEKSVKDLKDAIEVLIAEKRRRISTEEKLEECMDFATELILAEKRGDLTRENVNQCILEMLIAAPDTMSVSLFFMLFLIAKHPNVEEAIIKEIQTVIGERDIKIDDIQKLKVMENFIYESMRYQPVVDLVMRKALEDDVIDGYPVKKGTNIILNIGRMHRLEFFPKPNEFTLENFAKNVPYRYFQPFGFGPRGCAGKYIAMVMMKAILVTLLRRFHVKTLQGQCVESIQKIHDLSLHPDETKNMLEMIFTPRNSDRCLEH
Chain of Aryl hydrocarbon receptor (Homo sapiens) (P35869 whole entry, looked up): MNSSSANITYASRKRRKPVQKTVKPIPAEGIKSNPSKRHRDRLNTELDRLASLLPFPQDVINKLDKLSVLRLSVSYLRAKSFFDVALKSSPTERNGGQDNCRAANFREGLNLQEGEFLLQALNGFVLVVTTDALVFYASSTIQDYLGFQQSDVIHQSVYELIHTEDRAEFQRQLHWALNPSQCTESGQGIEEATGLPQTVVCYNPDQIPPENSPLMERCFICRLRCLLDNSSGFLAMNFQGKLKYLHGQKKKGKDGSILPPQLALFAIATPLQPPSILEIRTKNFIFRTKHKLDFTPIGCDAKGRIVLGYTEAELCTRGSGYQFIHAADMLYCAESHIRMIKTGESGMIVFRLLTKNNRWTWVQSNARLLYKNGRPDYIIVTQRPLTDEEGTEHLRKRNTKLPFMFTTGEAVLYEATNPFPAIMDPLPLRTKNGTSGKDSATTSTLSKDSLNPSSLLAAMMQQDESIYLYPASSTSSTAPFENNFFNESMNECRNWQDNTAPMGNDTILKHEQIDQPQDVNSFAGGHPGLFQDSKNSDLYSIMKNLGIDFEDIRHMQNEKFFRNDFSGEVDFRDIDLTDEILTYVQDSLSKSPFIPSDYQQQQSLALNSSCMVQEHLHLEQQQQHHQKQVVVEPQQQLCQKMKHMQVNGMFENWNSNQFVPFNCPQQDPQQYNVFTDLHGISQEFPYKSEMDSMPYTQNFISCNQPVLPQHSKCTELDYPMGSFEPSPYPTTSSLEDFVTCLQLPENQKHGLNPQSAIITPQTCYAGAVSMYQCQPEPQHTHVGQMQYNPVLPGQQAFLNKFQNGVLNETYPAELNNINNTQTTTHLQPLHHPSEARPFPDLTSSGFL

In the case of `CC(C=O)Cc1ccc(C(C)C)cc1` (stereo unspecified), the Potency entry in assay [1], in assay [2], in assay [3], in [6], in assay [7] and in assay [8] was “inactive” in each case. The Potency result in assay [9] and in assay [12] was “inactive” throughout. For the same compound, the compound was called inactive in assay [4], in assay [5], in [10], in assay [11], in [13] and in assay [14]. Further, the compound was called inactive in assay [15].

On to `NS(=O)(=O)c1cc(C2(O)NC(=O)c3ccccc32)ccc1Cl` (stereo unspecified), for which the Potency result in assay [1], in assay [2], in assay [3], in assay [6], in assay [7] and in [8] was “inactive” throughout. In addition, the Potency result in assay [9] and in assay [12] was “inactive” each time. Besides, the outcome in [4], in [5], in [10] and in [13] was inactive.

Consider `C=CC(=O)OCCCCCC`, for which the Potency result in assay [1], in assay [2], in assay [3], in assay [6], in [7] and in assay [8] was “inactive” throughout. For the same compound, the Potency result in assay [16] and in [12] was “inactive” throughout. Besides, the call in [4], in assay [5], in assay [13], in assay [14] and in assay [15] was inactive.

`C=CC(=O)N1CCOCC1`: the Potency entry in assay [1], in assay [2], in assay [3], in [6], in [7] and in assay [8] was “inactive” each time. For the same compound, the Potency result in assay [9] and in assay [16] was “inactive” in each case. Moreover, the compound was called inactive in [4], in [5], in assay [11], in [13], in assay [14] and in assay [15].

With `C#CC(O)CCCCC` (stereo unspecified), the Potency result in assay [1], in [2], in [3], in assay [6], in assay [7] and in assay [8] was “inactive” in each case. Moreover, the Potency result in [9], in assay [16] and in [12] was “inactive” in each case. For the same compound, the call in [4], in assay [5], in [10], in assay [13] and in assay [15] was inactive.

Consider `CCN1CCCC1CNC(=O)c1cc(S(N)(=O)=O)ccc1OC` (stereo unspecified), for which the Potency result in [1], in assay [2], in assay [3], in [6], in assay [7] and in assay [9] was “inactive” throughout. Moreover, the Potency result in assay [12] is “inactive”. Also, the call in assay [4], in [5], in assay [11], in assay [13], in assay [14] and in assay [15] was inactive.

Take `C#CC(O)C(CC)CCCC` (stereo unspecified): the Potency entry in assay [1], in [2], in assay [3], in [6], in [7] and in assay [8] was “inactive” in each case. In addition, the Potency entry in assay [9] and in [16] was “inactive” throughout. In addition, the compound was classed as inactive in [4], in assay [5], in assay [10], in [11], in assay [13] and in [14]. For the same compound, the compound was classed as inactive in [15].

On to `C#CC(C)(O)CC(C)C` (stereo unspecified), for which the Potency result in assay [1], in assay [2], in assay [3], in [6], in [7] and in assay [8] was “inactive” each time. Besides, the Potency entry in assay [16] and in assay [12] was “inactive” throughout. The call in assay [4], in assay [5], in assay [10], in assay [11], in assay [13] and in assay [14] was inactive. The call in assay [15] was inactive.

`C=CCOc1nc(OCC=C)nc(OCC=C)n1`: the Potency entry in [1], in assay [2], in assay [3], in assay [6], in assay [7] and in assay [9] was “inactive” throughout. The compound was classed as inactive in assay [4], in assay [5], in assay [10], in [11], in [13] and in assay [14]. Moreover, the compound was called inactive in assay [15]. In [8], the Potency was 54.5 µM (active).

Regarding `COc1cc(C(=O)N2CCOCC2)cc(OC)c1OC`, the Potency result in assay [1], in assay [2], in [3], in assay [6], in assay [7] and in assay [8] was “inactive” each time. Further, the Potency result in assay [9], in assay [16] and in assay [12] was “inactive” each time. Moreover, the compound was classed as inactive in assay [4], in assay [5], in [10], in [13] and in [14].

`CSc1ccc(C=O)cc1`: the Potency result in assay [1], in [2], in assay [3], in assay [6], in assay [7] and in assay [8] was “inactive” each time. Also, the Potency result in assay [9] and in [12] was “inactive” in each case. For the same compound, the call in assay [4], in [5], in [10], in [11], in assay [13] and in assay [14] was inactive. Moreover, the compound was classed as inactive in [15].

In the case of `CCC(C)OC(=O)N1CCCCC1CCO` (stereo unspecified), the Potency entry in assay [1], in [2], in assay [3], in [6], in assay [7] and in [8] was “inactive” throughout. For the same compound, the Potency result in assay [16] and in [12] was “inactive” throughout. The call in [4], in assay [5], in assay [10], in assay [13] and in assay [14] was inactive.

For `CCCOCC(C)OCC(C)O` (stereo unspecified), the Potency result in assay [1], in assay [2], in assay [3], in assay [6], in assay [7] and in assay [8] was “inactive” in each case. Besides, in [9], the Potency entry is “inactive”. Besides, the compound was classed as inactive in assay [4], in assay [5], in [13], in assay [14] and in assay [15].

As for `COc1cc(CCC(C)=O)ccc1O`, the Potency entry in [1], in [2], in assay [3], in assay [6], in assay [7] and in [8] was “inactive” each time. The result in assay [4], in assay [5], in assay [13], in assay [14] and in [15] was inactive.

As to `NC(=S)Nc1cccc2ccccc12`, the activity change, negative = cytotoxic in assay [1] was -2.02% [at 8.44 µM]. In addition, the activity, negative = inhibition in assay [2] was -4.6% [at 8.44 µM]; in [6], 16.7% [at 8.47 µM]. Further, the figures for the activation in assay [3] and in assay [8] were 0.336% [at 8.08 µM] and 0.499% [at 8.47 µM], respectively. In [4], the activity, negative = cytotoxicity is 13.6% [at 6.72 µM]. Besides, the activity change, negative = cytotoxicity is -0.944% [at 8.47 µM] in assay [5], 1.26% [at 8.47 µM] in assay [7] and -5.69% [at 5.95 µM] in assay [14]. For the same compound, the figures for the viability change, negative = cytotoxic in assay [9] and in assay [13] were 1.55% [at 8.47 µM] and 10% [at 8.36 µM], respectively.
